According to PubChem BioAssay AID651994 (Sanford-Burnham Center for Chemical Genomics, 2013):
Among all 2,500 compounds or so, about 790 (32%) were called active.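 How the source made its calls: active means mean cytotoxicity at 5 µM above about 25% (limit read from the data); inactive means the rest.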 The entries come from a sample that favours actives as a whole.

Assay: cell viability loss, Sufu-null reporter line – ATP luminescence, single concentration, cytotoxicity control for Gli-SUFU antagonist project, confirmation (AID 651994);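 further: cells exposed to compound overnight for roughly 16 to 18 hours; plate controls were DMSO wells with cells for no effect and medium without cells for full effect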
Details: Sufu-KO-LIGHT cells cytotoxicity, at 5 µM, stronger effect = higher value

| SMILES | cytotoxicity |
| --- | --- |
| CCOc1cccc(=NC2CCCCC2)c2c(C)[nH]c(C)c12 | 32.3% (active) |
